The list is not random: actives were taken first. Their share in the collection is about 2.1%.
LDHA inh: qHTS assay for inhibitors of human lactate dehydrogenase; L-lactate dehydrogenase A chain (Homo sapiens), P00338; purified LDHA, NADH/diaphorase-resazurin fluorescence; stronger effect = lower value; activity change, % (values are at about 110 or 230 µM); 480,000 tested, 0.15% active; AID 1347041, 2019; in the data active means activity change below about -30%; inconclusive means mostly about -25% to -30%;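 further: plate controls were DMSO wells for no effect and wells without enzyme for full effect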
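Human LDH5 at 2 nM final in Tris HCl pH 7.4 with 0.06 mM NADH and 0.2 mM pyruvate, reacted 5 minutes at room temperature. Remaining NADH coupled via diaphorase/resazurin; resorufin fluorescence read at 0 and 20 minutes, normalized to enzyme-free and DMSO wells.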
D2 antagonist: HTS Assay for Allosteric Antagonists of the Human D2 Dopamine Receptor: Primary Screen for Antagonists; D(2) dopamine receptor (Homo sapiens), P14416; HEK293 TREx D2 cells, calcium flux, dopamine EC80; inhibition, % at 10 µM; 340,000 tested, 2% active; in the data active means inhibition above about 30%; inactive means below that, where a call was filed; further: 0% is about no effect
Target sequence (P14416 whole entry, looked up): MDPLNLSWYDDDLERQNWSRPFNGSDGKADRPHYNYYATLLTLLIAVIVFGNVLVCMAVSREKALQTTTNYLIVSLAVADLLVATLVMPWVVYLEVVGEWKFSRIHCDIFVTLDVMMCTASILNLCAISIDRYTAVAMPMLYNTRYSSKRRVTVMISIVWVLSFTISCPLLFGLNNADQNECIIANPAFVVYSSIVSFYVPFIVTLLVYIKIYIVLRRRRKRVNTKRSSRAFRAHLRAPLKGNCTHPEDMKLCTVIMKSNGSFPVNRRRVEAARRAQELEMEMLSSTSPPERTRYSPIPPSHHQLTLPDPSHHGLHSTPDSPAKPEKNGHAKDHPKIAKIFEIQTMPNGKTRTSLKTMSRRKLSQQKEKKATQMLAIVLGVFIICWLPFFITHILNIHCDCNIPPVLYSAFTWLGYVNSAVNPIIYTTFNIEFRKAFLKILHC
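HEK293 T-REx D2 cells, tet-induced, calcium dye no-wash. Cpd pintool add, 180 s kinetic, then EC80 DA, 180 s kinetic. Ca flux read.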
D2 PAM-1: HTS Assay for Positive Allosteric Modulators of the Human D2 Dopamine Receptor: Primary Screen for Potentiators; 340,000 tested, 0.34% active; potentiation, % at 10 µM; HEK293 T-REx D2, calcium flux, EC20 dopamine potentiation;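 active means potentiation over 3 SD above the plate norm, cut at about 30% in these data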; further: 0% is about no effect
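Primary screen. Calcium kinetics in induced HEK293 T-REx D2 cells: compound pre-addition 180 s, EC20 dopamine, 180 s more.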
D2 ag-1: HTS Assay for Allosteric Agonists of the Human D2 Dopamine Receptor: Primary Screen for Agonists; activation, % at 2 µM; 340,000 tested, 0.53% active; AID 485358, 2010; D(2) dopamine receptor (Homo sapiens), P14416; HEK293 T-REx D2 cells, calcium flux agonist mode;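 active means activation over 3 SD above normal in the single-dose calcium agonist read, cut at about 30% in these data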; further: 0% is about no effect
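In this primary screen, compounds producing a positive calcium signal within 180 s of addition to tetracycline-induced, force-coupled HEK293 Trex D2 cells are flagged; cells are dye-loaded with a no-wash calcium kit beforehand.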
D2 PAM-2: Beta-Arrestin HTS for Positive Allosteric Modulators of the Human D2 Dopamine Receptor: Potentiators; AID 624464, 2012; D(2) dopamine receptor (Homo sapiens), P14416; 360,000 tested, 0.23% active; potentiation, % (no concentration beside the values); DiscoveRx D2 beta-arrestin cells, luminescence, 90 min; 100% = 57 uM dopamine signal; in the data active means potentiation above about 50%; inconclusive means mostly about 30% to 49%
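PathHunter D2 cells, attached overnight at 37 deg C, received compound in DMSO plus dopamine at EC20 (50 nM final) for 90 min at 37 deg C. Beta-arrestin recruitment was read as luminescence after 1 h with detection reagent at ambient temperature.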
D2 ag-2: Beta-Arrestin HTS for Positive Allosteric Modulators of the Human D2 Dopamine Receptor: Agonists | D(2) dopamine receptor (Homo sapiens), P14416 | DiscoveRx PathHunter D2 beta-arrestin, luminescence, 90 min; 100% = 57 uM dopamine signal | activation, % (test concentration not listed) | AID 624465, 2012 | 360,000 tested, 0.084% active; in the data active means activation above about 40%; inconclusive means between about 15% and that limit
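Agonist mode: compounds alone added to overnight-plated D2 PathHunter cells for 90 min at 37 C, with 57 uM final dopamine (EC100) defining full response. Beta-arrestin recruitment detected by chemiluminescent reagent, read after 1 h at ambient temperature.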
Numbers without * were called inactive; ? = inconclusive; nt = no result shown.

SMILES	LDHA inh	D2 antagonist	D2 PAM-1	D2 ag-1	D2 PAM-2	D2 ag-2
CCCCOC(=O)/C=C/c1ccc(OC(=O)OC)c(OC(=O)OC)c1	12	74*	-4	0	-9	3
CCC(=O)N1CCc2cc(S(=O)(=O)CCC(=O)NCCc3ccc(OC)c(OC)c3)ccc21	-4	37*	2	0	-13	0
O=C(COc1ccccc1F)NC1CCN(Cc2ccccc2)CC1	-3	48*	-15	0	-25	-3
CCC(C)(C)c1ccc(OCC(O)CNCc2ccccc2)c(C(C)(C)CC)c1 (stereo not given)	25	nt	nt	nt	nt	nt
CC(C)=CCCC(C)[N+]1(C)CCCCC1 (stereo not given)	-24	nt	nt	nt	nt	nt
CC(=O)c1cc2c(cc1NC(=O)c1cccc(F)c1)OCCO2	-6	nt	nt	nt	nt	nt
CCOCCSc1nnc(-c2nn(Cc3ccccc3)c(=O)c3ccccc23)o1	-3	nt	nt	nt	nt	nt
CC(C)c1ccccc1NC(=O)COc1ncnc2ccc(Br)cc12	-12	nt	nt	nt	nt	nt
COc1ccc(N=Cc2sc(O)c3ccccc23)cc1	-2	11	-1	0	113*	?
Cc1ccccc1C(=O)NC1CC2CCCC(C1)N2Cc1ccc(Cl)cc1 (stereo not given)	1	76*	-23	1	-27	-7
CC(C)N(Cc1ccccc1)C(=O)/C=C/c1ccccc1[N+](=O)[O-]	13	-1	14	0	-5	0
CCOC(=O)C1=NN(C(=O)c2ccc(C)cc2)C(O)(c2ccc(Cl)cc2)C1 (stereo not given)	-1	22	-3	31*	-14	-4
CCOc1cc(/C=C2\SC(=S)N(Nc3ccccc3)C2=O)ccc1O	1	35*	9	8	-27	-9
COc1ccc(NC(=O)CSc2nnc3ccc(-c4ccccn4)nn23)cc1OC	4	30*	-10	0	-18	-5
O=C(NCCS(=O)(=O)N1CCN(c2ccc(F)cc2)CC1)c1ccco1	-4	33*	-13	0	-7	-4
CCOC(=O)N1CCN(C(=O)CSc2nnc(COc3ccccc3)o2)CC1	-2	2	-8	-2	0	1
Cc1ccc(CNC(=O)c2cc3sc(Cl)cc3n2C)cc1	-2	nt	-6	nt	nt	nt
Cc1ccc(SCc2ccc(C(=O)Nc3cccc(C)c3C)cc2)cc1	4	nt	nt	nt	nt	nt
O=C(Oc1ccc(Cl)cc1)c1ccc2ncsc2c1	8	nt	nt	nt	nt	nt
O=C(/C=C/c1c[nH]c2ccccc12)C(F)(F)F	-17	nt	nt	nt	nt	nt
CC(C)[C@H]1CN=C2N(C[C@H](C)NC(=O)CCC3CCCCC3)[C@H](Cc3ccc(O)cc3)CN21	1	77*	-23	0	-24	1
N#CCC(=N)N1CCN(c2cccc(Cl)c2)CC1	-3	63*	-15	1	-22	0
Fc1ccccc1CSCc1ccc(-c2nc(-c3ccccc3)no2)o1	-1	nt	nt	nt	nt	nt
O=c1c2ccc(Cl)cc2[nH]c(=S)n1CCCN1CCOCC1	-10	34*	-20	0	-18	-5
CCc1ccc(NC(=O)C2CC(=O)N=C(N)S2)cc1 (stereo not given)	-2	9	2	0	-8	-1
SMILES	LDHA inh	D2 antagonist	D2 PAM-1	D2 ag-1	D2 PAM-2	D2 ag-2
COc1ccc(OC)c(NC(=O)CNC(c2ccccc2)c2ccccc2)c1	1	31*	4	0	-3	-5
COc1ccc(CCC(=O)NNC(=O)Nc2cc(Cl)ccc2C)cc1	-8	33*	-1	0	-12	-8
Cc1ccc([N+](=O)[O-])c(OCCN2CCc3ccccc3C2)c1	-14	88*	-27	17	-3	3
Cc1oncc1C(=O)Nc1ccc(C(F)(F)F)cc1	-10	36*	4	-2	-2	13
CCOC(=O)C1CCN(C(=O)CN(c2ccc3c(c2)OCO3)S(C)(=O)=O)CC1	0	45*	1	1	-16	-2
COc1ccc(Cn2c(-c3ccc(C)cc3)nc3c(c(=O)c4ccccc4n3C)c2=O)cc1	0	37*	-3	0	-12	-3
Cc1cc(C)cc(NC(=O)NCC(O)COc2ccc([N+](=O)[O-])cc2)c1 (stereo not given)	1	38*	-19	-2	-11	-1
O=C1Cc2cc(-c3csc(NC4CC4)n3)ccc2N1	-4	nt	nt	nt	nt	nt
Cc1cc(NC(=O)CSc2nc(C(C)C)nc3sc(C)c(C)c23)no1	-1	35*	6	0	3	7
CCCCCCn1c(-c2ccco2)nc2oc3cc(OC)ccc3c(=O)c2c1=O	2	-4	30*	-1	-9	-1
O=c1nc(/C=C/c2ccccc2C(F)(F)F)cc(C(F)(F)F)[nH]1	3	32*	9	-2	-10	-3
O=C1/C(=C\c2ccco2)SC(=S)N1c1ccccc1	6	47*	0	-1	-6	3
Cc1ccc(NC(=O)C2=C(c3ccccc3)NC(=S)NC2c2ccc(C(C)(C)C)cc2)cc1 (stereo not given)	-23	nt	nt	nt	nt	nt
C=CCNC(=O)c1cc(Cl)ccc1Cl	-10	-15	33*	0	-4	0
O=C(Cc1ccccc1)NN1C(=O)/C(=C/c2ccccc2C(=O)O)SC1=S	-17	31*	-2	-1	-4	-4
COc1cccc(-n2cc(CN(C)Cc3nc(Cc4ccccc4)no3)cn2)c1	6	5	7	11	-4	-2
Cc1c2cnn(CC(=O)NCc3cccs3)c(=O)c2c(C)n1Cc1ccccc1	0	nt	nt	nt	nt	nt
CC1CCc2sc(C(=O)OCC(=O)NCCC3=CCCCC3)cc2C1 (stereo not given)	12	nt	nt	nt	nt	nt
OC(CN1CCN(c2ccccc2Cl)CC1)c1ccccc1 (stereo not given)	-4	86*	-21	7	-12	2
COc1cc(C=O)cc(Br)c1OCC(N)=O	-6	34*	1	-1	-9	-6
